Compound activity as filed in PubChem.
FBW7 activator = human FBW7 E3 ligase activation, primary screen. Q969H0. AlphaScreen FBW7–phospho-cyclin E peptide binding, activator screen. normalized activity (activation), % at 26.1 µM. 0.13% of 650,000 active. AID 1259310; in the data active = normalized activity above about 1.9%;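 note: purified mutant Fbw7 with reduced substrate affinity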
Target sequence (Q969H0 whole entry, looked up): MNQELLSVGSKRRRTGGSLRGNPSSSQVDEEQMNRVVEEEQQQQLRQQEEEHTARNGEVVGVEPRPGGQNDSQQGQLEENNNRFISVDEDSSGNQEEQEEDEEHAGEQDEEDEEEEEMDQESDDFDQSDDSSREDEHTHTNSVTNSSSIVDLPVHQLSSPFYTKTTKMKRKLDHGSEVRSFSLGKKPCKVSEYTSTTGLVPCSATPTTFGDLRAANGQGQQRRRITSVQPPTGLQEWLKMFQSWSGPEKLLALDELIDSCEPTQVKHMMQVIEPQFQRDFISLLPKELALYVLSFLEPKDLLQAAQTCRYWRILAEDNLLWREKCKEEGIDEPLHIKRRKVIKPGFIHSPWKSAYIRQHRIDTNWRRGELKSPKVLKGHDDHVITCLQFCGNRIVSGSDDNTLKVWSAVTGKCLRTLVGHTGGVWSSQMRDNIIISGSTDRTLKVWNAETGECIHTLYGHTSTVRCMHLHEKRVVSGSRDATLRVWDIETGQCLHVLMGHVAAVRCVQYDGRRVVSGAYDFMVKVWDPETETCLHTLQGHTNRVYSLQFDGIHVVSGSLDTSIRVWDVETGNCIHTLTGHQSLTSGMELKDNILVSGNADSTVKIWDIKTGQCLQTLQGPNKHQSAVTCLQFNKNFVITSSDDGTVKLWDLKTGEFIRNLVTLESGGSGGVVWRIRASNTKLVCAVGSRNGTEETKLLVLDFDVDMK
TEAD-YAP block = TEAD-YAP interaction inhibition; HEK-TIYL cells, TEAD-Gal4/YAP UAS-luciferase luminescence; inhibition, % at 9.12 µM; 1.4% of 640,000 active; AID 1259422; in the data active = inhibition above about 32%;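 note: 0% = median of test compound wells and 100% = reference inhibitor wells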
GPR151 activ = activates the human receptor GPR151; Q8TDV0; PathHunter beta-arrestin GPR151 cells, luminescence; activation, % at 11.2 µM; 1% of 650,000 active; AID 1508602; in the data active = activation above about 4.9%;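 note: 0% = median of compound wells and 100% = cells with positive control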
MITF primary = human MITF inhibition, primary screen; O75030; AlphaScreen MITF homodimerization, bead proximity signal; inhibition, % at 2.6 µM; 0.91% of 650,000 active; in the data active = inhibition above about 50%;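 note: 0% = vehicle wells with protein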
MITF inh conf = human MITF inhibition, confirmation; AlphaScreen MITF homodimerization, biotin/His-MITF beads; shares compounds with MITF primary; 16% of 4,700 active; inhibition, % at 2.6 µM;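 active = inhibition above a cutoff derived from the DMSO control wells, cut at about 28% in these data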;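 note: 0% = MITF dimer wells with DMSO only; inhibitors lower the bead chemiluminescence by keeping MITF from dimerizing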
AlphaScreen intf2 = AlphaScreen optical interference, counter-screen. inhibition, % at 2.6 µM. 7.6% of 4,700 active. shares compounds with MITF primary. LysRS AlphaScreen counterscreen, signal interference, triplicate;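 active = inhibition above a cutoff derived from the DMSO control wells, cut at about 30% in these data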
Starred values were filed as active, the others as inactive. Hits are enriched below; roughly 3.5% of the tested compounds scored in any of these assays.

Results for CC(C)CCNC(=O)COc1cc(=O)n(C)c2ccccc12 ?
FBW7 activator: -0.1; TEAD-YAP block: -9.0; GPR151 activ: -0.4; MITF primary: -9.6

Results for Cc1cc(C)nc(SCc2cc(=O)c(OC(=O)C3(c4ccc(Cl)cc4)CCCC3)co2)n1 ?
FBW7 activator: -0.1; TEAD-YAP block: -0.4; GPR151 activ: -1.1; MITF primary: 102.1*; MITF inh conf: 3.1; AlphaScreen intf2: -6.8

What do the screens show for `CN(C)CCCNS(=O)(=O)c1ccc2c(c1)OCCO2`?
FBW7 activator: 0.4; TEAD-YAP block: -3.6; GPR151 activ: -1.7; MITF primary: 62.9*; MITF inh conf: 15.5; AlphaScreen intf2: 15.9

How did CC(C)c1ccc(NC(=O)CNCC(c2ccccc2)N(C)C)cc1 (stereo unspecified) do in these assays?
FBW7 activator: -0.2; TEAD-YAP block: 2.0; GPR151 activ: -0.5; MITF primary: 64.9*; MITF inh conf: -0.1; AlphaScreen intf2: -0.5

How did CN(c1ccc(Cl)cc1)S(=O)(=O)c1ccc2[nH]cc(C(=O)NCCN3CCOCC3)c(=O)c2c1 do in these assays?
FBW7 activator: 0.0; TEAD-YAP block: 9.3; GPR151 activ: -0.9; MITF primary: 3.0

Results for O=C(C1CC12CCN(Cc1ccc3c(c1)OCO3)CC2)N1CCN(Cc2ccccn2)CC1 (stereo unspecified) ?
FBW7 activator: 0.0; TEAD-YAP block: 5.5; GPR151 activ: 0.8; MITF primary: 10.2

Results for Cc1ccc(C2=N/C(=C\c3ccc(OCc4ccccc4)cc3)C(=O)O2)cc1[N+](=O)[O-] ?
FBW7 activator: -0.2; TEAD-YAP block: 4.0; GPR151 activ: -0.7; MITF primary: 3.7

What do the screens show for `COc1ccc(CN2CCN(C(=O)c3cccnc3)CC2)cc1`?
FBW7 activator: 0.0; TEAD-YAP block: -3.4; GPR151 activ: 0.3; MITF primary: 52.0*; MITF inh conf: -3.2; AlphaScreen intf2: -9.1

Results for CCOc1ccc(-c2ccc(NC(=O)c3c(OC)cccc3OC)cc2)nn1 ?
FBW7 activator: 0.4; TEAD-YAP block: -4.8; GPR151 activ: 2.5; MITF primary: 99.0*; MITF inh conf: -5.9; AlphaScreen intf2: -5.1

How did COc1ccc(OC)c(CN2CCN(S(C)(=O)=O)CC2)c1 do in these assays?
FBW7 activator: -0.2; TEAD-YAP block: 11.9; GPR151 activ: -1.3; MITF primary: 59.5*; MITF inh conf: 11.2; AlphaScreen intf2: 11.4

What do the screens show for `CC(C)NC(=O)C1CCN(Cc2ccc(C(F)(F)F)cc2)CC1`?
FBW7 activator: 0.9; TEAD-YAP block: 0.9; GPR151 activ: -1.2; MITF primary: 52.2*; MITF inh conf: -4.5; AlphaScreen intf2: -4.7

How did O=C(O)c1ccc2c(c1)NC(=O)C(CSCc1ccc(Cl)cc1)N2 (stereo unspecified) do in these assays?
FBW7 activator: 0.1; TEAD-YAP block: 3.7; GPR151 activ: 0.0; MITF primary: 6.0

What do the screens show for `c1ccc(COc2ccc(OCCCN3CCNCC3)cc2)cc1`?
FBW7 activator: -0.3; TEAD-YAP block: 58.0*; GPR151 activ: 1.0; MITF primary: 62.4*; MITF inh conf: 1.2; AlphaScreen intf2: 5.2

How did CCOc1cccc(C2CC(c3cccc(OC)c3)=NC(c3ccc(C)cc3)N2)c1O (stereo unspecified) do in these assays?
FBW7 activator: 0.3; TEAD-YAP block: -18.5; GPR151 activ: -2.0; MITF primary: 13.7

How did CC1CNc2c(Br)cc(Br)cc2NC1=O (stereo unspecified) do in these assays?
FBW7 activator: 0.2; TEAD-YAP block: -6.7; GPR151 activ: -0.5; MITF primary: -2.9

Results for O=C(NCc1ccc2c(c1)OCO2)C1CCC(CNc2nc(=S)[nH]c3ccccc23)CC1 (stereo unspecified) ?
FBW7 activator: 0.3; TEAD-YAP block: 0.1; GPR151 activ: 0.3; MITF primary: 57.0*; MITF inh conf: -12.9; AlphaScreen intf2: -5.0

What do the screens show for `O=[N+]([O-])c1ccc(N2CCN(Cc3cccnc3)CC2)cc1`?
FBW7 activator: -0.1; TEAD-YAP block: 2.5; GPR151 activ: -0.5; MITF primary: 58.6*; MITF inh conf: -0.4; AlphaScreen intf2: -1.6

How did NC(=O)c1ccc(-c2csc3ccccc23)s1 do in these assays?
FBW7 activator: 0.1; TEAD-YAP block: -4.8; GPR151 activ: 1.5; MITF primary: 10.6

What do the screens show for `CCOC(=O)CCCCC(=O)c1c(C)n(C(=O)c2ccc(N3C(=O)CCC3=O)cc2)c(=O)n1C(=O)c1ccc(N2C(=O)CCC2=O)cc1`?
FBW7 activator: -1.0; TEAD-YAP block: -7.6; GPR151 activ: -0.6; MITF primary: 106.7*; MITF inh conf: 107.0*; AlphaScreen intf2: 88.2*

Results for Cc1cc(OCCN2CCN(Cc3ccccc3)CC2)ccc1[N+](=O)[O-] ?
FBW7 activator: 0.1; TEAD-YAP block: -2.1; GPR151 activ: -0.7; MITF primary: 81.8*; MITF inh conf: 0.0; AlphaScreen intf2: -2.0

How did O=C1CC(N2CCN(CC3CCCO3)CC2)C(=O)N1Cc1ccccc1 (stereo unspecified) do in these assays?
FBW7 activator: -0.1; TEAD-YAP block: 4.3; GPR151 activ: 0.9; MITF primary: 75.0*; MITF inh conf: 10.8; AlphaScreen intf2: 17.9

Results for O=C(O)CCCCCn1c(SCc2nc3ccccc3[nH]2)nc2ccsc2c1=O ?
FBW7 activator: 0.1; TEAD-YAP block: -6.2; GPR151 activ: -0.1; MITF primary: 61.1*; MITF inh conf: -10.9; AlphaScreen intf2: -6.9

Results for O=C(Nc1c(F)cccc1F)c1ccccc1Cl ?
FBW7 activator: -0.1; TEAD-YAP block: -21.9; GPR151 activ: -0.8; MITF primary: 13.2

How did O=C(COc1ccc2ccccc2c1)NNC(=O)c1ccc(Cl)cc1 do in these assays?
FBW7 activator: -0.1; TEAD-YAP block: -3.6; GPR151 activ: 0.3; MITF primary: 4.1

Results for COC(F)(C(=O)Oc1cc([N+](=O)[O-])cc2cccnc12)C(F)(F)F (stereo unspecified) ?
FBW7 activator: -0.8; TEAD-YAP block: 42.8*; GPR151 activ: 0.4; MITF primary: 95.4*; MITF inh conf: 98.9*; AlphaScreen intf2: 100.6*

Results for CCOC(=O)c1cnc2cc(-c3ccc(OC)cc3)nn2c1N ?
FBW7 activator: 0.0; TEAD-YAP block: -41.6; GPR151 activ: 1.0; MITF primary: 6.0

What do the screens show for `CC(C)(C)C1c2[nH]c3ccccc3c2CCN1C(=O)c1nc2ncccn2n1` (stereo unspecified)?
FBW7 activator: 0.1; TEAD-YAP block: 0.0; GPR151 activ: -0.5; MITF primary: 8.8

Results for Cc1cc(OCCN2CCN(C)CC2)ccc1[N+](=O)[O-] ?
FBW7 activator: 0.0; TEAD-YAP block: -32.4; GPR151 activ: -1.5; MITF primary: 56.0*; MITF inh conf: 5.7; AlphaScreen intf2: 10.5

Results for Cc1cc(C(=O)N/N=C/c2cc(N=Nc3ccccc3)ccc2O)n[nH]1 ?
FBW7 activator: 0.0; TEAD-YAP block: 61.6*; GPR151 activ: -0.4; MITF primary: 28.4

How did CCOCCCNS(=O)(=O)c1ccc(-n2cnnn2)c(C)c1 do in these assays?
FBW7 activator: 0.1; TEAD-YAP block: 0.0; GPR151 activ: 2.8; MITF primary: 4.9

What do the screens show for `COc1cc(CO)c(Br)cc1OCC(=O)O`?
FBW7 activator: 0.0; TEAD-YAP block: -0.3; GPR151 activ: -0.7; MITF primary: -0.5
